In PubChem BioAssay AID590 (National Center for Advancing Translational Sciences (NCATS), 2007):
About 6,500 (11%) of roughly 59,000 compounds were called active. Inconclusive results (about 15%) are left out. Cut-off read from the data, not from the text of the source: active = max dye-equivalent concentration above about 10 nM; inconclusive = mostly about 1.1 nM to 9.6 nM; inactive = weaker than that. Many of the other results were omitted from the sample, so actives are more common in it than they were.

Test: qHTS Assay for Spectroscopic Profiling in A350 Spectral Region
Conditions: Compound autofluorescence, 340/450 nm, Alexa 350 dye-equivalents; stronger effect = higher value

| Structure (SMILES) | max dye-equivalent concentration |
| --- | --- |
| O=C(Nc1cccc2c1CCCC2)C1CCN(C(=O)NC2CCCCC2)CC1 | inactive |
| Cc1csc(NC(=O)C2CCCN2C(=O)OCC(C)C)n1 (stereo unspecified) | inactive |
| COc1ccc(CCNC(=O)CSc2nnc(-c3cccc(F)c3)o2)cc1OC | inactive |
| O=C(c1cccc(F)c1)N1CCC2(CCCN(Cc3ccncc3)C2)CC1 | inactive |
| O=c1c(-c2ccc(F)cc2)nc2cnc(N3CCNCC3)nc2n1Cc1cccs1 | 16 nM (active) |
| CCOC(=O)c1cc2n(c1N)-c1ccccc1C2=O | inactive |
| O=C(COc1cccc(-n2cnnn2)c1)NCCC1=CCCCC1 | inactive |
| N=C(CC(=O)Nc1ccccn1)c1ccccc1 | inactive |
| COc1ccccc1CNc1cc(-c2ccccc2CN(C)C)ncn1 | inactive |
| CCc1nc(Nc2ccc3nccnc3c2)c2oc3ccccc3c2n1 | 82 nM (active) |
| COc1ccc(-c2nc3cnc(Oc4ccccc4)nc3n(Cc3cccs3)c2=O)cc1 | 12 nM (active) |
| CCCN1CC=C2C(C#N)=C(N)C(C#N)(C#N)C(c3cc(OC)ccc3OC)C2C1 (stereo unspecified) | 110 nM (active) |
| O/N=C(\c1ccc2c(c1)OCCO2)C1CCCCC1 | inactive |
| CC(C)NC(=O)N1CC[C@@]2(CCCN(C(=O)c3cccc(F)c3)C2)C1 | inactive |
| Cc1ccc2[nH]c(=O)c(-c3nc4c(C)cccn4c3NCc3ccco3)cc2c1 | inactive |
| Cc1cc(C)n(C(=O)c2ccc(S(=O)(=O)N3CCCC3)cc2)n1 | inactive |
| O=C1[C@@H]2C(Cc3ccc(O)cc3)NC3(C(=O)Nc4ccc(F)cc43)[C@@H]2C(=O)N1c1ccc(F)cc1 (stereo partly specified) | inactive |
| CC(=O)c1nc(N2C(=O)C3CC=C(C)CC3C2=O)sc1C (stereo unspecified) | inactive |
| COc1ccccc1N(C(=O)Cn1nnc2ccccc21)C(C(=O)NCc1ccco1)c1ccc(C)o1 (stereo unspecified) | inactive |
| CCC(C)(C)n1nnnc1C(c1cccs1)N1CCN(Cc2ccccc2)CC1 (stereo unspecified) | inactive |
| Cn1c(=O)n(C)c2cc(CNc3ccc(N4CCOCC4)c(C(=O)O)c3)ccc21 | 22 nM (active) |
| O=C(Cn1c(-c2ccccn2)nc2ccccc21)NCCN1CCOCC1 | inactive |
| Cc1ccsc1CNn1cnnc1SCc1ccccc1F | inactive |
| CN1CCN(S(=O)(=O)c2ccc3[nH]cc(C(=O)O)c(=O)c3c2)CC1 | 12 nM (active) |

| Structure (SMILES) | max dye-equivalent concentration |
| --- | --- |
| Cc1ccc(CNC(=O)C2CCCN(S(C)(=O)=O)C2)cc1 (stereo unspecified) | inactive |
| CC1(CCC(=O)OC2CCCCC2)OCCO1 | inactive |
| CC(=O)Nc1ccc(NC(=O)CN2CCCC(C)C2)c(Cl)c1 (stereo unspecified) | inactive |
| O=C(NCCN1CCOCC1)c1c(F)c(F)c(F)c(F)c1F | inactive |
| CCn1nc(NC(=O)c2ccco2)c2cc3ccc(C)cc3nc21 | 86 nM (active) |
| COc1c(O)cccc1-c1nnn(CCC(=O)OCC(=O)c2ccccc2)n1 | inactive |
| CC(C)CNC(=O)c1cc(-c2ccc(Br)cc2)on1 | inactive |
| COC(=O)C1=C(C)NC2=C(C(=O)c3ccccc32)C1c1ccc(-c2ccc(C(=O)O)cc2)o1 (stereo unspecified) | inactive |
| COCCCn1c(CCC(=O)O)ccc1-c1ccc(F)cc1 | 1500 nM (active) |
| CS(=O)(=O)N1CCC2(CC1)CN(c1ccncc1)C2 | inactive |
| Cc1cc(N2CCCCC2)nc2ccc(Cc3ccc4nc(N5CCCCC5)cc(C)c4c3)cc12 | 43 nM (active) |
| O=C(NC1CCCCC1)C1c2ccccc2C(=O)N1Cc1ccco1 (stereo unspecified) | inactive |
| CC(C)(C)c1nc(NCC2CCCO2)c2nnn(Cc3ccccc3)c2n1 (stereo unspecified) | inactive |
| O=C(COc1ncnc2ccccc12)NC(=O)NCc1ccccc1 | inactive |
| Cc1cccc(N)c1SC1CCCCC1O (stereo unspecified) | inactive |
| COc1ccc(C(=O)n2nc(-c3ccc(C)cc3)nc2N)cc1OC | 31 nM (active) |
| CCc1cc(=O)oc2cc(C)cc(OC(C)C(=O)O)c12 (stereo unspecified) | 110 nM (active) |
| C=CCn1c(CC(=O)Nc2cccc(OC)c2)nnc1SCC(=O)NC1CCCCC1 | inactive |
| CCOc1ccc(CNC(=O)C2CC(=O)N(C3CCCC3)C2)cc1OC (stereo unspecified) | inactive |
| CCOC(=O)Cn1c(SC)nc2sc3c(c2c1=O)CC(C)(C)OC3 | inactive |
| COc1cc(C2C(C#N)=C(C)NC3=C2C(=O)CC(C)(C)C3)ccc1O (stereo unspecified) | 17 nM (active) |
| Cc1csc(NC(=O)CN2CCCCCC2)n1 | inactive |
| CN(CCC#N)c1ncnc2scc(-c3ccccc3)c12 | inactive |
| COc1ncc2nc(-c3ccc(Cl)cc3)c(=O)n(C)c2n1 | 34 nM (active) |

| Structure (SMILES) | max dye-equivalent concentration |
| --- | --- |
| COc1ccccc1C(=O)n1nc(-c2ccccc2)nc1N | inactive |
| CCOC(=O)Cn1c2c(c(-c3ccccc3OC)cc1=O)CCCC2 | inactive |
| COc1ccc(C2N=C(N)N=C(N)N2c2ccccc2)cc1OC (stereo unspecified) | inactive |
| Cc1nc(SCC(=O)Nc2cc(C)on2)c2c(C)c(C)sc2n1 | inactive |
| COC(=O)c1c(NC(=O)c2cccs2)sc2c1CCCC2 | 65 nM (active) |
| O=C(CCN1C(=O)c2ccncc2C1=O)Nc1ccc2c(c1)OCCO2 | inactive |
| Cc1cc(C)c2nc(N3CCCC3)c(C#N)cc2c1 | 130 nM (active) |
| O=C1c2ccccc2C(=O)N1c1ccccc1S(=O)C(F)(F)F (stereo unspecified) | inactive |
| Cc1ccc(S(=O)(=O)N2CCOCC2)cc1C(=O)NCc1ccc(F)cc1 | inactive |
| c1ccc(-c2nnc3n2NC(c2ccc4c(c2)OCO4)S3)cc1 (stereo unspecified) | inactive |
| Cc1ccc(S(=O)(=O)N(C)CC(=O)NC2CCCC2)cc1 | inactive |
| CCN(CC)S(=O)(=O)c1ccc(NC(=O)CN(c2cccc(F)c2)S(C)(=O)=O)cc1 | inactive |
| CC(C)N(C(=O)COC(=O)c1ccccc1C(=O)N1CCN(c2ccc(F)cc2)CC1)C(C)C | inactive |
| O=C(O)CCC(=O)Nc1ccc(N2CCOCC2)cc1 | inactive |
| COc1ccc(COC(=O)c2n[nH]c3ccccc23)cc1F | inactive |
| Cn1c(=O)c2c(nc(SCC(=O)Nc3ccccc3N3CCCCC3)n2C)n(C)c1=O | inactive |
| CCOc1ccc(OCC)c(NC(=O)C2CCN(S(=O)(=O)c3c(C)noc3C)CC2)c1 | inactive |
| CC(=O)Nc1cccc(NC(=O)c2c(-c3ccccc3)noc2C)c1 | inactive |
| CCOC(=O)N1CCN(CC(=O)n2c(C)c(C)c3ccccc32)CC1 | inactive |
| O=C(OCCN1CCOCC1)C1(c2ccccc2)CCCCC1 | inactive |
| O=C1C2(c3ccccc3)CN(CCCO)CC1(c1ccccc1)CN(CCCO)C2 | inactive |
| COc1ccc(N2C(=O)CN=C2Nc2cccc(C)c2C)cc1OC | inactive |
| COc1cccc(Cn2c(=O)c(-c3cc(F)cc(F)c3)nc3cnc(OC)nc32)c1 | inactive |
